Test results taken from PubChem BioAssay AID1159580 (chemical genetic matrix, 2015).
Several values for one entry are separate records, joined by “and”; a condition that tells them apart may be missing. Equal values may be shown once. The campaign covered roughly 5,500 compounds. About 2,000 (36%) were called active. Not shown: some 18% with an inconclusive outcome. Rule as the data show it: active = normalized growth mostly below about 0.91 (no sharp cut-off); inconclusive = no clear call, values can overlap the other calls; inactive = mostly above about 0.92. The list shows a part of the results.

Assay: chemical genetic growth profiling, strain panel (AID 1159580);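 also: tested at 20 µM; growth read once vehicle control cultures reached saturation at 30 °C; 1 = growth at the plate median or of vehicle wells; lower values mean less growth of the strain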
Conditions: S. cerevisiae deletion strains, growth OD
[1] = locus YAL040C, strain CLN3, hits give low values
[2] = locus YCL061C, strain MRC1 (second series), hits give low values
[3] = locus YDR150W, strain NUM1, hits give low values
[4] = locus YDR363W, strain ESC2, hits give low values
[5] = locus YER002W, strain NOP16, hits give low values
[6] = locus YGR078C, strain PAC10, hits give low values
[7] = locus YMR307W, strain GAS1, hits give low values
[8] = locus YNL153C, strain GIM3, hits give low values
[9] = locus YNL175C, strain NOP13, hits give low values
[10] = locus YNL197C, strain WHI3, hits give low values
[11] = locus YNL224C, strain SQS1, hits give low values
[12] = locus YOR083W, strain WHI5 (second series), hits give low values
[13] = locus YJR075W, strain HOC1, hits give low values

Measured: normalized growth

N[C@@H](CCC(=O)N[C@H](CSN=O)C(=O)NCC(=O)O)C(=O)O
inactive: [1] 1 | [2] 1.01 | [3] 1 | [4] 1.05 | [5] 1 | [6] 1.02 | [7] 0.996 | [8] 1.01 | [9] 1.01 | [10] 1 | [11] 1 | [12] 1.01 | locus YPL055C, strain LGE1, hits give low values 1.02 | locus YPL241C, strain CIN2, hits give low values 0.995

CCn1ccnc1CC1COc2ccccc2O1 (configuration not stated)
inactive: [1] 1.02 | [2] 1 | [3] 1 | [4] 0.993 | [5] 1.01 | locus YGR229C, strain SMI1, hits give low values 0.993 | [13] 1 | [7] 0.996 | locus YNL128W, strain TEP1, hits give low values 1.01 | [9] 0.997 | [10] 0.996 | [11] 1.01 | [12] 1.07

COc1c2c(cc3c1OCO3)CCN(C)C2
inactive: locus YAL021C, strain ccr4, hits give low values 0.987 | locus YAL026C, strain drs2, hits give low values 1.01 | locus YAL030W, strain snc1, hits give low values 1.01 | locus YBL061C, strain skt5, hits give low values 1.02 | locus YBR009C, strain hhf1, hits give low values 1.02 | locus YBR021W, strain FUR4, hits give low values 0.988 | locus YBR023C, strain chs3, hits give low values 1.01 | locus YBR171W, strain sec66, hits give low values 1.03 | locus YBR229C, strain ROT2, hits give low values 1.01 | locus YBR231C, strain swc5, hits give low values 1.01 | locus YBR279W, strain paf1, hits give low values 1 | locus YCL011C, strain gbp2, hits give low values 1.01 | locus YCL016C, strain dcc1, hits give low values 1.01 | locus YCL029C, strain bik1, hits give low values 1 | locus YCL061C, strain MRC1, hits give low values 1.02 | locus YCL069W, strain vba3, hits give low values 1 | locus YCR088W, strain abp1, hits give low values 1.01 | locus YDL005C, strain med2, hits give low values 1.02 | locus YDL035C, strain GPR1, hits give low values 1.02 | locus YDL040C, strain nat1, hits give low values 0.996 | locus YDL074C, strain BRE1, hits give low values 1.01 | locus YDL101C, strain DUN1, hits give low values 1.02 | locus YDL185W, strain tfp1, hits give low values 0.995 | locus YDL192W, strain arf1, hits give low values 1.01 | locus YDR001C, strain nth1, hits give low values 1.01 | locus YDR069C, strain doa4, hits give low values 1.02 | locus YDR101C, strain arx1, hits give low values 1 | locus YDR137W, strain rgp1, hits give low values 1.01 | locus YDR159W, strain sac3, hits give low values 1.01 | locus YDR162C, strain NBP2, hits give low values 1.01 | locus YDR195W, strain ref2 0.999 | locus YDR297W, strain sur2, hits give low values 0.999 | locus YDR318W, strain mcm21, hits give low values 1 | locus YDR334W, strain swr1, hits give low values 1.02 | locus YDR335W, strain msn5, hits give low values 0.998 | locus YDR388W, hits give low values 1 | locus YDR392W, strain spt3, hits give low values 0.991 | locus YDR502C, strain sam2, hits give low values 1 | locus YEL003W, strain gim4, hits give low values 1.01 | locus YEL037C, strain rad23, hits give low values 1 | locus YEL061C, strain CIN8 (second series), hits give low values 1 | locus YEL061C, strain CIN8, hits give low values 1.01 | locus YER015W, strain faa2, hits give low values 1.01 | locus YER016W, strain bim1, hits give low values 1.02 | locus YER110C, hits give low values 0.996 | locus YER111C, strain swi4, hits give low values 1.01 | locus YER155C, strain BEM2 (second series), hits give low values 1.02 | locus YER155C, strain BEM2, hits give low values 1.01 | locus YER167W, strain BCK2, hits give low values 1 | locus YFR010W, strain ubp6, hits give low values 1.02 | locus YGL078C, strain dbp3, hits give low values 1 | locus YGL086W, strain mad1, hits give low values 1.02 | locus YGL167C, strain pmr1, hits give low values 1.02 | locus YGL173C, strain kem1, hits give low values 1.02 | locus YGL227W, strain vid30, hits give low values 1.01 | locus YGL240W, strain doc1, hits give low values 1.02 | locus YGL248W, strain PDE1, hits give low values 1.01 | locus YGL253W, strain hxk2, hits give low values 1.01 | [6] 1.01 | locus YGR135W, strain pre9, hits give low values 0.992 | locus YGR252W, strain gcn5, hits give low values 0.986 | locus YHR013C, strain ard1, hits give low values 1.01 | locus YHR027C, strain rpn1, hits give low values 1.02 | locus YHR030C, strain SLT2, hits give low values 1 and 1.06 | locus YHR079C, strain IRE1 (second series), hits give low values 1.02 | locus YHR079C, strain IRE1, hits give low values 1.05 | locus YHR094C, strain hxt1, hits give low values 0.994 | locus YHR129C, strain ARP1, hits give low values 1 | locus YHR142W, strain chs7, hits give low values 0.991 | locus YHR200W, strain rpn10, hits give low values 0.975 | locus YIL066C, strain RNR3, hits give low values 1.01 | locus YIL073C, strain SPO22, hits give low values 1.01 | locus YIL125W, strain kgd1, hits give low values 1 | locus YIR030C, strain dcg1, hits give low values 0.997 | locus YJL092W, strain hpr5, hits give low values 1.01 | locus YJL095W, strain BCK1 (second series), hits give low values 1.01 | locus YJL095W, strain BCK1, hits give low values 0.996 and 1.04 | locus YJL115W, strain asf1, hits give low values 1.01 | locus YJL129C, strain trk1, hits give low values 1.03 | locus YJL134W, strain LCB3, hits give low values 0.998 | locus YJL154C, strain vps35, hits give low values 0.998 | locus YJL164C, strain tpk1, hits give low values 0.992 | locus YJL166W, strain qcr8, hits give low values 0.999 | locus YJL168C, strain set2, hits give low values 1 | locus YJL187C, strain SWE1 (second series), hits give low values 1.01 | locus YJL187C, strain SWE1, hits give low values 1.01 | locus YJR043C, strain POL32, hits give low values 1.02 | locus YJR066W, strain TOR1, hits give low values 0.976 | [13] 1.01 | locus YKL009W, strain mrt4, hits give low values 1.02 | locus YKL068W, hits give low values 0.992 | locus YKL085W, strain MDH1 (second series), hits give low values 0.999 | locus YKL085W, strain MDH1, hits give low values 0.999 | locus YKL160W, strain elf1, hits give low values 0.992 | locus YKL190W, strain CNB1, hits give low values 1.01 | locus YKR001C, strain vps1, hits give low values 0.964 | locus YKR026C, strain gcn3, hits give low values 1.01 | locus YKR091W, strain srl3, hits give low values 0.998 | locus YLL001W, strain dnm1, hits give low values 0.991 | locus YLL026W, hits give low values 1.01 | locus YLL041C, strain sdh2, hits give low values 1.01 | locus YLR027C, strain aat2, hits give low values 1.02 | locus YLR039C, strain RIC1, hits give low values 1.02 | locus YLR058C, strain SHM2, hits give low values 1.01 | locus YLR102C, strain apc9, hits give low values 0.997 | locus YLR113W, strain HOG1, hits give low values 1.04 | locus YLR221C, strain rsa3, hits give low values 1.03 | locus YLR258W, strain gsy2, hits give low values 0.999 | locus YLR262C, strain YPT6 (second series), hits give low values 0.987 | locus YLR262C, strain YPT6, hits give low values 1.01 | locus YLR268W, strain sec22, hits give low values 1.01 | locus YLR320W, strain mms22, hits give low values 1.02 | locus YLR330W, strain CHS5, hits give low values 1.01 | locus YLR342W, strain FKS1 (second series), hits give low values 1.01 | locus YLR342W, strain FKS1, hits give low values 1 | locus YLR357W, strain rsc2, hits give low values 1.01 | locus YLR370C, strain arc18, hits give low values 1.01 | locus YLR371W, strain rom2, hits give low values 1 | locus YLR384C, strain iki3, hits give low values 1.02 | locus YLR418C, strain cdc73, hits give low values 0.957 | locus YML016C, strain PPZ1, hits give low values 0.986 | locus YML032C, strain rad52, hits give low values 0.982 | locus YML120C, strain ndi1, hits give low values 1 | locus YML124C, strain tub3, hits give low values 0.99 | locus YMR058W, strain fet3, hits give low values 1.02 | locus YMR078C, strain ctf18, hits give low values 0.996 | locus YMR125W, strain sto1, hits give low values 1 | locus YMR129W, hits give low values 1.01 | locus YMR205C, strain PFK2, hits give low values 0.996 | locus YMR223W, strain ubp8, hits give low values 0.992 | locus YMR231W, strain pep5, hits give low values 0.987 | locus YMR263W, strain SAP30, hits give low values 1.02 | [7] 1.02 | locus YNL067W, strain RPL9B, hits give low values 1.01 | locus YNL071W, strain lat1, hits give low values 1 | [8] 1 | locus YNL183C, strain NPR1, hits give low values 0.985 | locus YNL209W, strain ssb2, hits give low values 1 | locus YNL233W, strain BNI4, hits give low values 1.01 | locus YNL248C, strain rpa49, hits give low values 1.02 | locus YNL250W, strain rad50, hits give low values 0.993 | locus YNL271C, strain bni1, hits give low values 1.01 | locus YNL298W, strain CLA4, hits give low values 0.984 | locus YNL307C, strain MCK1, hits give low values 1 | locus YNL322C, strain KRE1 (second series), hits give low values 1.02 | locus YNL322C, strain KRE1, hits give low values 1.01 | locus YNR049C, strain mso1, hits give low values 1.01 | locus YNR052C, strain pop2, hits give low values 1.01 | locus YOL012C, strain htz1 0.662 | locus YOL147C, strain pex11, hits give low values 0.979 | locus YOR001W, strain rrp6, hits give low values 1.04 | locus YOR061W, strain CKA2, hits give low values 1.01 | locus YOR069W, strain VPS5, hits give low values 1.01 | locus YOR070C, strain gyp1, hits give low values 1.02 | locus YOR080W, strain dia2, hits give low values 1.01 | locus YOR083W, strain WHI5, hits give low values 0.991 | locus YOR106W, strain vam3, hits give low values 1.02 | locus YOR136W, strain idh2, hits give low values 1.02 | locus YOR144C, strain elg1, hits give low values 0.985 | locus YOR184W, strain ser1, hits give low values 1.04 | locus YOR231W, strain MKK1, hits give low values 1.04 | locus YOR265W, strain rbl2, hits give low values 1.01 | locus YOR270C, strain vph1, hits give low values 1.01 | locus YOR290C, strain snf2, hits give low values 0.981 | locus YOR316C, strain cot1, hits give low values 0.991 | locus YPL051W, strain arl3, hits give low values 1.01 | locus YPL078C, strain atp4, hits give low values 0.981 | locus YPL106C, strain sse1, hits give low values 0.996 | locus YPL240C, strain hsp82, hits give low values 1.01 | locus YPL256C, strain CLN2, hits give low values 1.06 | locus YPR119W, strain clb2, hits give low values 1 | locus YPR141C, strain kar3, hits give low values 0.991 | locus YPR163C, strain tif3, hits give low values 0.995 | locus YPR167C, strain met16, hits give low values 0.996 | strain wtn01, hits give low values 0.997
